Source: PubChem BioAssay AID463195 (Sanford-Burnham Center for Chemical Genomics, 2010)
Hit rate of the full screen: of about 330,000 compounds, about 4,600 (1.4%) were called active.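 How the source made its calls: active means inhibition of 40% or more at the single tested concentration; inactive means the rest.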 The list comes from a sample in which actives are over-represented; it also holds similar structures and randomly drawn compounds.

Test: growth inhibitors of isogenic TIM10 control yeast, primary screen, counter-screen for tim10-1 yeast inhibitor project, luminescence, uHTS (AID 463195);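 further: wild-type TIM10 isogenic control strain grown at permissive 25 °C; 0% = DMSO yeast wells and 100% = minimal medium wells without yeast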
Conditions: S. cerevisiae TIM10 strain growth, BacTiter-Glo luminescence, 24 h; at 10 µM; hits give high values

Row | Structure (SMILES) | inhibition
1 | COc1ccc(S(=O)(=O)Nc2cc(C)on2)cc1NC(C)=O | 12% (inactive)
2 | CCOc1cc(-c2cc(-c3ccc(NC(C)=O)cc3)nc(N)c2C#N)ccc1O | -6.1% (inactive)
3 | O=S(=O)(NC1CC1)c1ccc2c3c(cccc13)CC2 | 18.4% (inactive)
4 | CCN1/C(=C\c2ccc3ccccc3[n+]2CC)Sc2cc(C)ccc21 | 78.3% (active)
5 | O=C(O)C1C2CC2CN1C(=O)c1ccc(Cl)cc1Cl (stereo not given) | -17.4% (inactive)
6 | Cc1cccc(N(CC(O)CN(C)C)S(=O)(=O)c2ccccc2)c1 (stereo not given) | 0.713% (inactive)
7 | COc1cccc(NC(C)=[N+](C)CCNS(=O)(=O)c2ccc(Cl)cc2)c1 | -4.11% (inactive)
8 | CCOc1ccc(S(=O)(=O)NCCC(=O)N2CCCCCCC2)cc1 | -3.91% (inactive)
9 | CC1(c2ccccc2)CC(C)(C)N(C(=O)c2cc([N+](=O)[O-])cc([N+](=O)[O-])c2)c2ccccc21 (stereo not given) | -3.92% (inactive)
10 | COC(=O)Cc1c(O)ccn(Cc2cccc(C(F)(F)F)c2)c1=O | 11.1% (inactive)
11 | O=C(NC1CC1)C(Cc1ccccc1)NS(=O)(=O)c1ccccc1F (stereo not given) | -6.34% (inactive)
12 | CN1C(=O)c2ccc(C(=O)Nc3ccc(Br)cn3)cc2C1=O | 3.52% (inactive)
13 | O=S(=O)(c1ccccc1)N1CCc2ccccc21 | 2.66% (inactive)
14 | Cc1c(C(=O)OC(C)C)sc(NC(=O)c2cccnc2)c1C#N | 6.36% (inactive)
15 | CCN(CC)P(=O)(Nc1ccc(SC(F)F)cc1)c1ccc(N(C)C)cc1NC(=O)c1ccco1 (stereo not given) | 19% (inactive)
16 | O=S(=O)(c1ccccc1)N(Cc1cccc(F)c1)c1ccccc1 | 3.1% (inactive)
17 | C[C@@H](NC(=O)OC(C)(C)C)c1nnc(S(=O)(=O)Cc2ccccc2)o1 | 40.3% (active)
18 | Cc1ccc(-c2nc(COC(=O)c3c(C)noc3C)cs2)cc1 | 1.5% (inactive)
19 | O=C(COC(=O)c1ccc([N+](=O)[O-])cc1Cl)NC(=O)c1ccccc1 | -3.01% (inactive)
20 | Cc1onc(C(=O)NCc2ccc(F)cc2)c1[N+](=O)[O-] | -0.126% (inactive)
21 | CSC1=NCCN1C(=O)Cc1cccc2ccccc12 | 4.36% (inactive)
22 | CCCC1CCC(=NNC(=S)NCCc2ccccc2)CC1 (stereo not given) | -23.1% (inactive)
23 | O=C(CN1CCN(S(=O)(=O)c2ccc(F)cc2)CC1)NC1CC1 | 0.605% (inactive)
24 | COCCNC(=O)/C(C#N)=C/c1cccc(OCc2ccccc2)c1 | 55.7% (active)

Row | Structure (SMILES) | inhibition
25 | O=C1C2N=NN(CC(=O)N3N=C(c4cccc5ccccc45)CC3c3ccccc3)C2C(=O)N1c1ccccc1 (stereo not given) | 22.8% (inactive)
26 | O=C(Nc1cccc(S(=O)(=O)N2CCCCC2)c1)c1cncc(Br)c1 | 8.29% (inactive)
27 | CC(C)c1nc(SCC(=O)Nc2cccc(C(=O)O)c2)c2c3c(sc2n1)CCCC3 | 6.83% (inactive)
28 | CC(OC(=O)c1ccc(S(=O)(=O)N2CCOCC2)cc1)c1ccccc1 (stereo not given) | 10.1% (inactive)
29 | CC(C)c1ccc(NC(=S)NC2CC3C=CC2C3)cc1 (stereo not given) | 41.7% (active)
30 | CCc1cccc(CC)c1NC(=S)NCc1ccc2[nH]c(C)cc2c1 | 54% (active)
31 | Cc1cccc(N(C(=O)c2ccc(CN3CCOCC3)o2)C(C(=O)NC2CCCCC2)c2ccc(F)cc2)c1 (stereo not given) | -2.65% (inactive)
32 | CCNC(=S)N(CCc1c(C)[nH]c2ccc(C)cc12)Cc1ccco1 | 41.2% (active)
33 | Nc1cccc(S(=O)(=O)Nc2ccc(SC(F)F)cc2)c1 | 15.6% (inactive)
34 | CCc1ccc(C(=O)NN=C2CCCCCC2)s1 | -0.295% (inactive)
35 | C=C1CCN([C@@H](Cc2ccccc2)C(=O)N2CCOCC2)S(=O)(=O)c2ccccc21 | 1.68% (inactive)
36 | CCOC(=O)C1=C(C)N=c2s/c(=C\C(=O)OC)c(=O)n2C1c1ccc(OC)cc1 (stereo not given) | 61.5% (active)
37 | Cc1cc2cc(CNC(=O)c3ccc(S(=O)(=O)N4CCOCC4)cc3)ccc2[nH]1 | 7.18% (inactive)
38 | CCCC1(C(=O)OCC)NC(c2ccc(N(C)C)cc2)C2C(=O)N(c3ccc4c(c3)OCCO4)C(=O)C21 (stereo not given) | 4.95% (inactive)
39 | COc1ccc(C(=O)Nc2cc(C)c(NC(=O)c3ccccc3OC)cn2)cc1 | 14.6% (inactive)
40 | COc1ccc(N2C(=O)CC(Sc3n[nH]c(-c4ccc(C)cc4)n3)C2=O)cc1 (stereo not given) | 54% (active)
41 | CN(C)CCCN(C(=O)c1ccc(S(=O)(=O)N2CCCCCC2)cc1)c1nc2ccc(Br)cc2s1 | 34.5% (inactive)
42 | Cc1ccc(-n2cnc3ncnc(-c4ccccc4)c32)cc1 | -13% (inactive)
43 | CCOC(=O)C1=C(CSc2nccn2C)NC(=O)NC1c1ccc(OC)cc1 (stereo not given) | 9.58% (inactive)
44 | CCc1cc(C(=O)c2ccc(OC)cc2)c(NC(=O)CN2CCN(C)CC2)s1 | 14.6% (inactive)
45 | COc1cccc(-n2c(=S)sc3c(=O)n(-c4ccccc4C)c(SCC(=O)O)nc32)c1 | 8.02% (inactive)
46 | COc1ccc(/C(N)=N/OC(=O)Oc2ccccc2)cc1 | 2.38% (inactive)
47 | C/C(=N\Nc1cccc(C(=O)O)c1)c1ccc2c(c1)Nc1ccccc1S2 | 10.7% (inactive)
48 | COC(C/C=C/C(=O)[C@@H](C)OCc1ccccc1)OC | 50.1% (active)

Row | Structure (SMILES) | inhibition
49 | COc1ccc(Nc2cc(=O)oc3ccccc23)cc1 | -15.1% (inactive)
50 | COC1=C(N2CCOCC2)C(=O)c2ccccc2C1=O | -3.21% (inactive)
51 | Nc1nonc1-n1nnc(C(=O)N/N=C/c2c[nH]c3ccccc23)c1-c1ccccc1 | 12.9% (inactive)
52 | Cc1cc(C)n(C(=O)c2ccc(S(=O)(=O)N3CCCC3)cc2)n1 | 3.81% (inactive)
53 | CC(=O)OCC(COC(C)=O)OC(C)=O | 5.8% (inactive)
54 | CCOC(=O)c1[nH]c2c(c1-c1ccccc1)C(=O)CC(c1ccc(Cl)cc1)C2 (stereo not given) | 3.98% (inactive)
55 | CCCc1[nH]nc2c1C(c1ccc(OC)c(Cn3nc(C)c(Br)c3C)c1)C(C#N)=C(N)O2 (stereo not given) | 3.67% (inactive)
56 | CC(=O)Nc1ccc(C(=O)N(C2=NC(C)CS2)c2ccc(Cl)cc2)cc1 (stereo not given) | 20.1% (inactive)
57 | Cc1ccccc1-c1nc(C#N)c(NCc2ccco2)o1 | 46.8% (active)
58 | CCN(Cc1ccccc1)S(=O)(=O)c1cc2c3c(c1)CCN3C(=O)CC2 | -18.1% (inactive)
59 | CC(Sc1nnc2c(n1)C1CCC2(C)C1(C)C)C(=O)Nc1ccccc1 (stereo not given) | 14.6% (inactive)
60 | Cc1cccc(/C(N)=N/OC(=O)c2ccccc2Cl)c1 | 71.3% (active)
61 | CCCCNC(=O)C1CCC(=O)N1CCc1ccccc1 (stereo not given) | -1.71% (inactive)
62 | CC(C)(C)N(CC#CCC(O)(c1ccccc1)C1CCCC1)CCO (stereo not given) | 0.266% (inactive)
63 | COc1ccccc1-c1nnc(-c2ccc(F)cc2)o1 | 14.8% (inactive)
64 | CC(=O)C[C@H](O)CC(=O)[C@@H]1OC(=O)[C@@H](C)C/C=C\Cc2ccccc21 | 4.22% (inactive)
65 | COc1ccc(/C(N)=N/OC(=O)Cc2ccccc2)cc1 | 21.6% (inactive)
66 | O=C(Nc1nc(-c2ccco2)c(-c2ccco2)s1)c1ccco1 | 40.3% (active)
67 | CCOC(=O)c1c(NC(=O)CNC2CCCc3ccccc32)sc(C(N)=O)c1C (stereo not given) | -2.7% (inactive)
68 | C/C(=N\NC(=O)C1(C)CC1(Br)Br)c1ccc(C)cc1C (stereo not given) | 10% (inactive)
69 | CC1CN(C(=O)c2ccc([N+](=O)[O-])s2)CC(C)O1 (stereo not given) | 6.54% (inactive)
70 | C/C(Cc1ccccc1)=N\NC(=O)CNC(=O)c1ccccc1Cl | -5.47% (inactive)
71 | Cc1ccc(NC(=O)c2cccs2)cc1S(=O)(=O)N(C)C | 46.1% (active)
72 | COc1ccccc1C(=O)N/C(=C/c1ccco1)C(=O)Nc1ccc(C(=O)O)cc1 | -3.06% (inactive)

Row | Structure (SMILES) | inhibition
73 | C/C=C/C(=O)OCC(=O)Nc1ccc(F)cc1Cl | -3.48% (inactive)
74 | O=C(NC(=S)Nc1cccc2c(O)cccc12)c1cccc(Br)c1 | 20.4% (inactive)
75 | O=C(O)c1cccc2c1C(=O)N(C1CCCCC1)C2 | 17.6% (inactive)
76 | CCN(Cc1nc2ccccc2c(=O)[nH]1)Cc1cc(=O)oc2cc(C)c(C)cc12 | -2.16% (inactive)
77 | N/C(=N\OC(=O)CC1CCCCC1)c1ccccc1 | 38% (inactive)
78 | Cc1ccc(C(=O)/C=C/c2c(C)nn(-c3ccccc3)c2Cl)cc1 | 29.3% (inactive)
79 | C=C(C)COc1ccc(-c2n[nH]c(C)c2-c2ccccc2)c(O)c1 | 45.6% (active)
80 | CC1CC(C)CN(CCC(=O)Nc2ccc3c(c2)CCC3)C1 (stereo not given) | -5.01% (inactive)
81 | Oc1c(Cl)cc(Cl)cc1/C=N/c1ncn[nH]1 | 23.9% (inactive)
82 | COC(=O)c1sccc1NS(=O)(=O)c1ccc(F)cc1F | 48.3% (active)
83 | O=C(CSc1ncn[nH]1)N/N=C/c1ccc(F)cc1 | -3.76% (inactive)
84 | COC(=O)c1ccc(CNC(=O)c2ccc(S(=O)(=O)N3CCCCCC3)cc2)cc1 | -4.47% (inactive)
85 | Cc1ccc(-c2ccc(/C=C(\C#N)C(N)=S)o2)c([N+](=O)[O-])c1 | 51.5% (active)
86 | CC(/C=N/NC(=O)c1cc(-c2ccc3ccccc3c2)n[nH]1)=C\c1ccco1 | 45.8% (active)
87 | CC(OC(=O)c1cc2ccccc2o1)C(=O)Nc1ccc(N2CCOCC2)cc1 (stereo not given) | 3.94% (inactive)
88 | CC(C)Oc1c(Br)cc(Br)cc1/C=N/NC(N)=S | 51.7% (active)
89 | Cc1onc(C(=O)Nc2ccc3c(c2)OCO3)c1[N+](=O)[O-] | -7.9% (inactive)
90 | CCCS(=O)(=O)N1CCN=C1SCc1cccc(F)c1 | -11.5% (inactive)
91 | O=c1c(/C=N/O)coc2ccc(Cl)cc12 | -3.79% (inactive)
92 | CCn1c(C)cc(=O)cc1-c1ccc(Cl)cc1 | -2.03% (inactive)
93 | C=CS(=O)c1sc(Cl)c(N2CCOCC2)c1[N+](=O)[O-] (stereo not given) | 67.8% (active)
94 | CC(C)NS(=O)(=O)c1ccc(CCC(=O)N2CCOCC2)cc1 | -1.05% (inactive)
95 | O=C(/C=C/c1cc2c(cc1Br)OCO2)NCc1ccc(Cl)cc1 | -5.07% (inactive)
